Reference: PubChem BioAssay AID1159580 (chemical genetic matrix, 2015)
“And” between values parts separate entries of the source, which are not always exact repeats. Equal entries are not always repeated. Hit rate of the full screen: of about 5,500 compounds, about 2,000 (36%) were called active. About 18% were inconclusive and are not listed. Cut-off read from the data, not from the text of the source: active = normalized growth mostly below about 0.91 (no sharp cut-off); inconclusive = no clear call, values can overlap the other calls; inactive = mostly above about 0.92. The list shows a part of the results.

Experiment: chemical genetic growth profiling, strain panel (AID 1159580);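 note: tested at 20 µM; growth read once vehicle control cultures reached saturation at 30 °C; 1 = growth at the plate median or of vehicle wells; lower values mean less growth of the strain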
Details: S. cerevisiae deletion strains, growth OD

Measured: normalized growth

O=C(O)c1cc(=O)c2c(OCC(O)COc3cccc4oc(C(=O)O)cc(=O)c34)cccc2o1
inactive: locus YAL013W, strain DEP1, hits give low values 1.01 | locus YAL021C, strain ccr4, hits give low values 0.964 | locus YAL026C, strain drs2, hits give low values 1.01 | locus YAL030W, strain snc1, hits give low values 0.996 | locus YBL061C, strain skt5, hits give low values 0.977 | locus YBR009C, strain hhf1, hits give low values 0.994 | locus YBR021W, strain FUR4, hits give low values 1.01 | locus YBR023C, strain chs3, hits give low values 0.992 | locus YBR171W, strain sec66, hits give low values 0.96 | locus YBR229C, strain ROT2, hits give low values 1.01 | locus YBR231C, strain swc5, hits give low values 0.963 | locus YBR279W, strain paf1, hits give low values 0.995 | locus YCL011C, strain gbp2, hits give low values 1 | locus YCL016C, strain dcc1, hits give low values 1.02 | locus YCL029C, strain bik1, hits give low values 1.02 | locus YCL061C, strain MRC1, hits give low values 0.983 | locus YCL069W, strain vba3, hits give low values 0.977 | locus YCR088W, strain abp1, hits give low values 0.974 | locus YDL005C, strain med2, hits give low values 0.974 | locus YDL035C, strain GPR1, hits give low values 1.01 | locus YDL040C, strain nat1, hits give low values 0.964 | locus YDL074C, strain BRE1, hits give low values 1.01 | locus YDL101C, strain DUN1, hits give low values 1.01 | locus YDL185W, strain tfp1, hits give low values 1.03 | locus YDL192W, strain arf1, hits give low values 1.02 | locus YDR001C, strain nth1, hits give low values 0.971 | locus YDR069C, strain doa4, hits give low values 0.971 | locus YDR101C, strain arx1, hits give low values 1.03 | locus YDR137W, strain rgp1, hits give low values 0.973 | locus YDR159W, strain sac3, hits give low values 0.926 | locus YDR162C, strain NBP2, hits give low values 1.01 | locus YDR195W, strain ref2 0.896 | locus YDR297W, strain sur2, hits give low values 0.987 | locus YDR318W, strain mcm21, hits give low values 1.02 | locus YDR334W, strain swr1, hits give low values 0.969 | locus YDR335W, strain msn5, hits give low values 0.967 | locus YDR388W, hits give low values 1.02 | locus YDR392W, strain spt3, hits give low values 1.03 | locus YDR502C, strain sam2, hits give low values 1 | locus YEL003W, strain gim4, hits give low values 0.955 | locus YEL037C, strain rad23, hits give low values 0.955 | locus YEL061C, strain CIN8 (second series), hits give low values 0.964 | locus YEL061C, strain CIN8, hits give low values 1.01 | locus YER015W, strain faa2, hits give low values 0.99 | locus YER016W, strain bim1, hits give low values 0.996 | locus YER110C, hits give low values 1.03 | locus YER111C, strain swi4, hits give low values 0.972 | locus YER155C, strain BEM2 (second series), hits give low values 0.935 | locus YER155C, strain BEM2, hits give low values 1.01 | locus YER167W, strain BCK2, hits give low values 1.01 | locus YFR010W, strain ubp6, hits give low values 0.969 | locus YGL078C, strain dbp3, hits give low values 1.01 | locus YGL086W, strain mad1, hits give low values 1 | locus YGL167C, strain pmr1, hits give low values 0.96 | locus YGL173C, strain kem1, hits give low values 0.959 | locus YGL227W, strain vid30, hits give low values 0.977 | locus YGL240W, strain doc1, hits give low values 0.959 | locus YGL248W, strain PDE1, hits give low values 1.01 | locus YGL253W, strain hxk2, hits give low values 0.983 | locus YGR135W, strain pre9, hits give low values 1.02 | locus YGR229C, strain SMI1, hits give low values 1.02 | locus YGR252W, strain gcn5, hits give low values 1.03 | locus YHR013C, strain ard1, hits give low values 0.979 | locus YHR027C, strain rpn1, hits give low values 0.989 | locus YHR030C, strain SLT2, hits give low values 1.01 and 1 | locus YHR079C, strain IRE1 (second series), hits give low values 1.03 | locus YHR079C, strain IRE1, hits give low values 1 | locus YHR094C, strain hxt1, hits give low values 1.02 | locus YHR129C, strain ARP1, hits give low values 1.01 | locus YHR142W, strain chs7, hits give low values 0.966 | locus YHR200W, strain rpn10, hits give low values 1.02 | locus YIL066C, strain RNR3, hits give low values 1.01 | locus YIL073C, strain SPO22, hits give low values 1.06 | locus YIL125W, strain kgd1, hits give low values 1.02 | locus YIR030C, strain dcg1, hits give low values 1.03 | locus YJL092W, strain hpr5, hits give low values 0.978 | locus YJL095W, strain BCK1 (second series), hits give low values 0.974 | locus YJL095W, strain BCK1, hits give low values 1.02 and 0.989 | locus YJL115W, strain asf1, hits give low values 0.967 | locus YJL129C, strain trk1, hits give low values 0.931 | locus YJL134W, strain LCB3, hits give low values 1.01 | locus YJL154C, strain vps35, hits give low values 0.962 | locus YJL164C, strain tpk1, hits give low values 1 | locus YJL166W, strain qcr8, hits give low values 0.953 | locus YJL168C, strain set2, hits give low values 1.02 | locus YJL187C, strain SWE1 (second series), hits give low values 1.02 | locus YJR043C, strain POL32, hits give low values 0.998 | locus YJR066W, strain TOR1, hits give low values 0.992 | locus YJR075W, strain HOC1, hits give low values 1.01
